Test systems include T-47D breast; BT-549 breast; MDA-MB-435 melanoma; SW-620 colon; MCF7 breast; HCT-116 colon; HCC-2998 colon; KM12 colon.
Test in all cases: NCI-60 one-dose screen, 48 h (100 = growth as untreated, 0 = no growth, -100 = all killed)
Common to all, as to details: 10 µM unless noted

Among the data in PubChem BioAssay (NCI) are growth values, retold here.

Compounds without any hit were thinned out: in the full panel of roughly 83,000, 20% have a hit.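 Cells were grown in 96-well plates and exposed to the test compound at a single concentration for 48 hours; results are reported as percent growth, with values below 10 considered active.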 Values without a mark were called inactive. Calls of active or inactive are those of the source.

With `COc1ccc(NC(=O)c2ccc3c(c2)nc(-c2cc4ccccc4[nH]c2=O)n3-c2cc(C(C)(C)C)[nH]n2)cc1`, the growth in the assay with T-47D breast was 78.9%; with BT-549 breast it was 84.5%; in the assay on MDA-MB-435 melanoma, 92.5%; with SW-620 colon, 102%; in the assay on MCF7 breast it was 81.3%; with HCT-116 colon, 86%. The growth was 105% in the assay with HCC-2998 colon and 90.5% with KM12 colon.

Turning to `N=c1ccc2nc3c(cc(N)c4ccccc43)oc-2c1`, the growth was -80.1% (active) with T-47D breast; -13.2% (active) in the assay on BT-549 breast; -86.1% (active) in the assay on MDA-MB-435 melanoma; -79.6% (active) with SW-620 colon; -62.3% (active) with MCF7 breast; -96.1% (active) in the assay with HCT-116 colon. For the same molecule, the growth in the assay with HCC-2998 colon was -96.8% (active); in the assay with KM12 colon, -94.9% (active).

With `c1ccc2[nH]c(-c3ccc(Nc4nc(N5CCCCC5)nc(N5CCOCC5)n4)cc3)nc2c1`, the growth was 23.4% in the assay with T-47D breast; 23.1% in the assay with BT-549 breast; -27.3% (active) in the assay with MDA-MB-435 melanoma; 5.3% (active) with SW-620 colon; 3.49% (active) in the assay with MCF7 breast; 9.65% (active) in the assay with HCT-116 colon. Besides, the growth in the assay with HCC-2998 colon is -1.07% (active); with KM12 colon, 14.3%.

Regarding `COc1ccc(-c2cc(-c3c(C)oc4cc5occc5c(OC)c4c3=O)nc(N)c2C#N)cc1OC`, the growth in the assay on T-47D breast is 41.2%; with BT-549 breast, 70.8%; with MDA-MB-435 melanoma, 17.6%; in the assay on SW-620 colon, 57.5%; in the assay with MCF7 breast, 24.8%; in the assay with HCT-116 colon it was 53.7%. The growth in the assay with HCC-2998 colon was 98%; in the assay with KM12 colon, 59.6%.

For the molecule `O=S(=O)(NCCNc1cc(-c2cn(-c3ccccc3)nc2-c2cccc(O)c2)ccn1)c1cccc(F)c1`, the growth is 11.6% in the assay on T-47D breast; 48% in the assay with BT-549 breast; 43.5% in the assay with MDA-MB-435 melanoma; 19.1% with SW-620 colon; 21.4% with MCF7 breast; 23.2% in the assay on HCT-116 colon. Moreover, the values for the growth in the assay with HCC-2998 colon and with KM12 colon were -15.6% (active) and 31.1%, respectively.

Take `Brc1cnc2[nH]cc(-c3nnc(-c4ccccc4)o3)c2c1`: the growth was 56.5% in the assay with T-47D breast; 82% with BT-549 breast; 78% in the assay on MDA-MB-435 melanoma; 86.4% in the assay with SW-620 colon; 63.6% in the assay on MCF7 breast; 55.7% in the assay with HCT-116 colon. The growth with HCC-2998 colon is 104%; in the assay with KM12 colon, 68.9%.

`COc1ccc(C2(Cl)c3ccccc3N(c3ccccc3)c3ccccc32)cc1`: the growth in the assay on T-47D breast is 5.67% (active); in the assay on BT-549 breast, 11.3%; with MDA-MB-435 melanoma it was -60.9% (active); in the assay with SW-620 colon, 0.491% (active); in the assay with MCF7 breast, -6.13% (active); in the assay with HCT-116 colon, -37.7% (active). Also, the growth in the assay on HCC-2998 colon was -15.6% (active); with KM12 colon, 6.64% (active).

Turning to `CCCCCCCN(CCCCCCC)C(=N)c1ccnc2ccccc12`, the growth in the assay on T-47D breast is -39.9% (active); in the assay on BT-549 breast, 56%; in the assay on MDA-MB-435 melanoma it was -88.5% (active); with SW-620 colon, -75.9% (active); in the assay with MCF7 breast, -62.2% (active); in the assay with HCT-116 colon it was -83.7% (active). In addition, the growth in the assay with HCC-2998 colon was -87% (active); in the assay with KM12 colon it was -16.8% (active).

As for `CCN1CCN(C(=O)[C@]23CCC(C)(C)C[C@@H]2C2=CC[C@@H]4[C@@]5(C)C/C(=C/c6cccnc6)C(=O)C(C)(C)[C@@H]5CC[C@@]4(C)[C@]2(C)CC3)CC1`, the growth with T-47D breast was 20.1%; in the assay on BT-549 breast, 25.7%; in the assay with MDA-MB-435 melanoma, 34.9%; with SW-620 colon, 27.6%; in the assay with MCF7 breast, 5.68% (active); in the assay with HCT-116 colon it was 13.3%. For the same molecule, the growth in the assay with HCC-2998 colon was 18.9%; in the assay with KM12 colon it was 33.8%.

With `N=C(N)c1ccc(-c2ccc(-c3cc(F)cc(F)c3)o2)nc1`, the growth in the assay on T-47D breast was 86.3%; in the assay with BT-549 breast, 97.4%; in the assay with MDA-MB-435 melanoma, 90.9%; in the assay on SW-620 colon it was 54.2%; with MCF7 breast, 66.9%; with HCT-116 colon it was 64.2%. In addition, the growth in the assay on HCC-2998 colon is 96.5%; with KM12 colon, 91.5%.

`CC(=O)O[C@H]1CC[C@]2(C)[C@H]3C(=O)C=C4[C@@H]5C[C@](C)(C(=O)N6CCCNCC6)CC[C@]5(C)CC[C@@]4(C)[C@]3(C)CC[C@H]2C1(C)C`: the growth in the assay with T-47D breast is -49.6% (active); in the assay with BT-549 breast, 86.9%; in the assay on MDA-MB-435 melanoma it was -14.9% (active); in the assay on SW-620 colon, -88.7% (active); with MCF7 breast, -88.7% (active); in the assay with HCT-116 colon, -95.3% (active). In addition, the growth in the assay with HCC-2998 colon was 11.2%; with KM12 colon, 13.4%.

Consider `Brc1ccc2[nH]cc(-c3nc(-c4c[nH]c5ncccc45)cs3)c2c1`, for which the growth in the assay on T-47D breast was 59.8%; in the assay on BT-549 breast, 58.7%; with MDA-MB-435 melanoma, 40.6%; in the assay on SW-620 colon, 6.36% (active); in the assay with MCF7 breast, 32.3%; in the assay on HCT-116 colon, 17.5%. Besides, the figures for the growth in the assay on HCC-2998 colon and in the assay with KM12 colon were 60.2% and 21.3%, respectively.

As for `O=C(CCCCCn1c2ccccc2c2c3c(c4c5ccccc5[nH]c4c21)C(=O)N(O)C3=O)N1CCOCC1`, the growth with T-47D breast is 23.6%; with BT-549 breast, 60.3%; with MDA-MB-435 melanoma, 54.9%; with SW-620 colon, 56.4%; in the assay with MCF7 breast, 15.7%; with HCT-116 colon, 24.3%. Moreover, the growth in the assay on HCC-2998 colon is 18.8%; in the assay on KM12 colon, 47.6%.

For `N#CCCCCCn1c2ccccc2c2c3[nH]c(=O)[nH]c(=O)c3c3c4ccccc4n(CCCCCC#N)c3c21`, the growth was 22.9% in the assay with T-47D breast; 32% with BT-549 breast; 36.8% with MDA-MB-435 melanoma; 61.4% in the assay on SW-620 colon; 45.3% in the assay on MCF7 breast; 28.2% in the assay on HCT-116 colon. Further, the growth is 53.8% in the assay with HCC-2998 colon and 23.8% in the assay with KM12 colon.

With `Cn1cc(-c2csc(-c3cn(C(=O)OC(C)(C)C)c4ccc(Br)cc34)n2)c2cccnc21`, the growth in the assay on T-47D breast is 74.3%; in the assay with BT-549 breast it was 103%; in the assay with MDA-MB-435 melanoma it was 102%; in the assay with SW-620 colon, 90.4%; in the assay with MCF7 breast, 81.5%; with HCT-116 colon, 67.4%. The growth in the assay on HCC-2998 colon and in the assay on KM12 colon was 101% in each case.
